Screening results from PubChem.
TROY NFkB inh: inhibitors of TROY-dependent NF-kB signaling; Q293 LMP1-TROYcd NF-kB luciferase reporter, 4 h; inhibition, % at 10 µM; 360,000 tested, 0.98% active; AID 1347056;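 active = compounds whose plate-normalised and pattern-corrected inhibition of the luciferase reporter signal at the single screening dose is 50% or more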
CF NFkB inh: inhibitors of cystic fibrosis induced NF-kB; inhibition, % at 5 µM; KKLEB NF-kB-GFP reporter, PAF-induced, GFP fluorescence overnight; 360,000 tested, 0.86% active;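 active = at least 50% inhibition at 5 µM, scaled per plate between neutral and stimulator controls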;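 note: PAF is a Pseudomonas aeruginosa culture filtrate used as stimulus; plate controls were PAF-stimulated DMSO wells for no effect and unstimulated DMSO wells for full effect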
KKLEB tox: counter-screen for CF NF-kB inhibitors: cytotoxicity; AID 602141; activity change (cytotoxicity), % at 5 µM; 360,000 tested, 0.36% active; KKLEB CF airway cells viability, ATPlite luminescence, overnight; hits give low values; cells stimulated with P. aeruginosa culture filtrate;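 active = corrected activity change at or below -50% at 5 µM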
Peg3 prom inh-1: Peg3 promoter activity inhibition. HeLa PEG-Prom luciferase reporter, luminescence, overnight. 360,000 tested, 1.7% active. inhibition, % at 20 µM;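 active = inhibition of at least 50% at 20 µM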
HIF-2a inh: HIF-2a inhibition | AID 624352 | 786-0 RCC cells HIF-2a reporter, luciferase luminescence, overnight | inhibition, % at 18.8 µM | 360,000 tested, 0.72% active;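 active = inhibition of the luminescence signal of 40% or more relative to plate controls, in a single-dose primary screen at 18.75 µM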
TWEAK Fn14 block: inhibitors of TWEAK-Fn14 interaction signaling; inhibition, % at 10 µM; 360,000 tested, 2% active; AID 1159606; TWEAK-stimulated Fn14 reporter cells, luciferase luminescence, 8 h; in the data active = inhibition above about 50%
Peg3 prom inh-2: Peg3 promoter inhibition confirmation | shares compounds with Peg3 prom inh-1 | HeLa PEG-Prom luciferase reporter, luminescence, overnight | 1,300 tested, 84% active | inhibition, % at 20 µM;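 active = at 20 µM dose, 40% or more inhibition averaged across four replicates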
* hit, by the source's call; / = not tested or not shown. An excerpt weighted towards active compounds, which were near 4% of everything screened.

SMILES | TROY NFkB inh | CF NFkB inh | KKLEB tox | Peg3 prom inh-1 | HIF-2a inh | TWEAK Fn14 block | Peg3 prom inh-2
COc1ccc(C(O)c2nc(/C=C/c3ccc(C(F)(F)F)cc3)cs2)cc1 (configuration not stated) | 5 | 0 | -3 | 0 | -9 | 3 | /
Cc1cc(C)c2c(N)c(C(=O)Nc3ncc(C)s3)sc2n1 | 5 | -4 | -69* | 101* | 87* | 79* | 89*
O=C(NNC(=O)c1cccnc1SCc1cccc([N+](=O)[O-])c1)c1ccccn1 | -6 | 1 | 5 | 55* | 17 | 4 | 70*
CC(C)(O)c1cc2ccc(C#Cc3ccsc3)cc2c(=O)o1 | -49 | 19 | -5 | -286 | -274 | -35 | /
OCCCn1c(C2CCCN2c2nc(-c3ccc(F)cc3)cs2)nc2cc(Cl)c(N3CCCCC3)cc21 (configuration not stated) | 13 | 11 | 0 | 56* | 13 | 17 | 21
FC(F)Oc1ccc(C2=Nn3c(nnc3-c3ccccc3Cl)SC2)cc1OCC1CC1 | -6 | 18 | -17 | 14 | 5 | -29 | /
Cc1ccc(C(=O)OCC(=O)NC(=O)c2ccccc2)o1 | -38 | 8 | -4 | -25 | 1 | -4 | /
CC(=O)Nc1cccc(-c2ccnc3c2CC(C)(C(=O)Nc2cccc(C(F)(F)F)c2)O3)c1 (configuration not stated) | 27 | 24 | -16 | 52* | 21 | 21 | 62*
CCOc1ccc2nc(SCC(=O)c3ccc(C)s3)sc2c1 | -34 | -4 | -11 | -88 | -158 | -2 | /
O=C(N/N=C(\c1ccccc1)c1ccccn1)c1cccc([N+](=O)[O-])c1 | -10 | -5 | 2 | 51* | 13 | -28 | 62*
O=C(CNC(=O)c1ccc(Cl)cc1Cl)OCc1nnc(-c2ccccc2)o1 | -21 | 1 | 7 | -29 | -24 | -3 | /
Cn1ccc2c(N3c4ccccc4CCc4ccccc43)cc3c(c21)C1CCC3C1 (configuration not stated) | 19 | 8 | -4 | 22 | -29 | 33 | /
Cc1ccc(-n2[nH]c(=O)c(-c3ccccn3)c2C)cc1 | 81* | -7 | -7 | 73* | 73* | 101* | 59*
Fc1ccc([C@@H]2CCNC[C@H]2COc2ccc3c(c2)OCO3)cc1 | -10 | 8 | -11 | 66* | -13 | -7 | 62*
CC(=O)c1ccc(S(=O)(=O)NC2CCCCCCC2)cc1 | -6 | 17 | 4 | 24 | 11 | 5 | /
NC(N)=N/N=C/c1ccc(Cl)cc1Cl | 2 | 12 | -22 | 69* | -46 | 7 | 83*
COc1cccc(CN2C(=NC(=O)C3CCCO3)SC3CS(=O)(=O)CC32)c1 (configuration not stated) | 4 | -1 | 9 | 3 | 4 | -3 | /
[C-]#[N+][C@H](O[C@@H]1O[C@H](CO)[C@@H](O)[C@H](O)[C@H]1O)c1ccccc1 | -11 | -8 | 2 | -6 | 14 | 23 | /
CCn1c(O)c(/C=C2\C=NN=C2c2ccc(C)cc2)sc1=S | 7 | -5 | 6 | 13 | 10 | -13 | /
COc1ccc(Cl)cc1NC(=O)c1cnccn1 | 1 | -7 | -2 | 18 | 11 | 2 | /
Cc1cc(NC(=O)CSc2nnc(CNC(=O)c3c(F)cccc3F)o2)no1 | 10 | 17 | -11 | 29 | 17 | -1 | /
Cc1ccc(-c2cn3nc(C)c(C)nc3n2)cc1 | 0 | -20 | 3 | 60* | 2 | -9 | 46*
CC(C)(C)OC(=O)N1CCC(Cc2cc(-c3cccnc3)no2)(C(=O)O)CC1 | -3 | -7 | 6 | -4 | 6 | -3 | /
COc1ccc(CNn2c(-c3cccc(C)c3)nc3ccccc3c2=O)cc1OC | 3 | -5 | -5 | 57* | -7 | -5 | 38
O=C(c1ccoc1)N1CCN(c2cc(-c3ccccc3)nc3cc(-c4ccccc4)nn23)CC1 | -7 | 1 | 4 | 68* | -19 | 28 | 70*
SMILES | TROY NFkB inh | CF NFkB inh | KKLEB tox | Peg3 prom inh-1 | HIF-2a inh | TWEAK Fn14 block | Peg3 prom inh-2
Cc1ccc(-c2nc3ncccc3o2)cc1NC(=O)Cc1ccc(Cl)cc1 | 7 | -6 | -4 | 51* | -2 | -6 | 25
CN=c1sc2c(n1C)C(=O)c1ccccc1C2=O | 48 | 82* | -67* | 88* | -98 | 89* | 91*
Cn1cc(CN2CCCC(C(=O)Nc3ccc(-c4cccc(F)c4)cc3)C2)cn1 (configuration not stated) | -33 | 11 | -13 | 53* | 6 | -12 | 77*
CC(C)(C)NC(=O)C[C@H]1C[C@H](C(=O)N2CCCCC2)[C@@]2(CCc3ccccc3)c3[nH]c4cc(-c5ccco5)ccc4c3CCN2C1=O | 3 | 13 | 7 | 16 | 1 | 3 | /
COc1ccc(OC)c2sc(N(CCN(C)C)C(=O)c3ccc4ccccc4c3)nc12 | 0 | 8 | -6 | -6 | 1 | -16 | /
Cc1ccc(/C=C/C(=O)OC(C)C(=O)NC2CCCCC2C)o1 (configuration not stated) | 4 | -10 | 10 | 0 | -3 | 6 | /
Cn1c(CNC(=O)CNC(=O)Cc2ccc(Cl)cc2)cc(=O)n(C)c1=O | -12 | 11 | 3 | 12 | 6 | 11 | /
COc1cccc(NC(=O)Nc2cccc(C(=O)O)c2)c1 | -22 | 6 | 4 | 67* | 81* | 4 | 55*
COc1ccc2c(c1)C=C([C@@H]1C[C@H]3CN(c4ccccc4)C(=O)[C@]34CCCN14)CO2 | 11 | 0 | 14 | 71* | 15 | 14 | 53*
Cc1cc(C)c2nc(N(CCCN(C)C)C(=O)c3ccc(S(=O)(=O)N4CCCCCC4)cc3)sc2c1 | -16 | 12 | -16 | 80* | -26 | -27 | 99*
CCc1c(C2(O)CCCCC2)[nH]c2ncccc12 | -6 | -5 | 6 | 12 | 8 | 12 | /
Cc1nc2cc(C(F)(F)F)ccc2n1C | 22 | -10 | 13 | 5 | -3 | 22 | /
Cc1nn(-c2nc3ccccc3[nH]2)c(=O)c2ccccc12 | 92* | -12 | -78* | 104* | 95* | 105* | 99*
O=C(Nc1ccc2c(c1)OCO2)C1CC(=O)N(c2ccccc2)C1 (configuration not stated) | 3 | -16 | -9 | 2 | 0 | -3 | /
CCCCNC(=O)C1c2ccccc2OCC(=O)N1CCc1ccccc1 (configuration not stated) | 10 | / | / | / | 4 | -5 | /
O=C1OCCC1Sc1nnc(-c2ccc(Cl)cc2Cl)o1 (configuration not stated) | 52* | 9 | -14 | 71* | 76* | 83* | 63*
CN(C)c1ccc(N=Nc2ccc(C(=O)O)cc2)cc1 | 46 | 3 | 2 | 65* | 54* | 98* | 35
